Compound activity deposited in PubChem BioAssay by National Center for Advancing Translational Sciences (NCATS).
TrxR1 inh: rat TrxR1 inhibition | O89049 | recombinant rTrxR1, NADPH fluorescence consumption, selenite substrate | Potency, µM (top dose mostly 114 µM), for the others: at the highest dose activity change, negative = inhibition, usual class: inhibitors | actives 1% (n = 390,000); also: nearly all actives have a fitted effect of over 65% in size
Target sequence (O89049 whole entry, looked up): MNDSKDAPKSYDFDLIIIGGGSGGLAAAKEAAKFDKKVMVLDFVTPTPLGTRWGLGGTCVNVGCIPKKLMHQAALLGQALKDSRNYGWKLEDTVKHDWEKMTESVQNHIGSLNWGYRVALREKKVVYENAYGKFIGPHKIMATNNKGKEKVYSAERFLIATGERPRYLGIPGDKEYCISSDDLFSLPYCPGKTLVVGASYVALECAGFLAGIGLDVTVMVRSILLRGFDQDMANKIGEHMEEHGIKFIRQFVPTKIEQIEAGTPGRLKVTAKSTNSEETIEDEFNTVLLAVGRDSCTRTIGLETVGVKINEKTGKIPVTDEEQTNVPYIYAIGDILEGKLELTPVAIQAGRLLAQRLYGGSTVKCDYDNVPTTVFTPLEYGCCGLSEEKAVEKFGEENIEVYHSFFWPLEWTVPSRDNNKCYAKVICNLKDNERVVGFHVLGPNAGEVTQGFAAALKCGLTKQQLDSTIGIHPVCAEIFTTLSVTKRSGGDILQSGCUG
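Rat TrxR1 (90 nM in the dispensed reagent) was pre-reduced with 400 uM NADPH for 5 min at room temperature, then incubated with compound for 15 min. After 400 uM selenite was added, NADPH fluorescence (Ex 340/Em 450 nm) was followed for 8 min.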
TrxR1 substrate: rat thioredoxin reductase 1 substrate activity. actives 0.01% (n = 390,000). Potency, µM (highest dose often 114 µM), inactives show top-dose activity change, negative = substrate turnover. AID 588456. O89049. purified TrxR1 substrate turnover, NADPH consumption readout; also: nearly all actives have a fitted effect of over 50% in size
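Rat TrxR1, dispensed at 90 nM, was prereduced with 400 uM NADPH (final) for 5 min at ~22 deg C, then incubated with compound 15 min before 400 uM selenite. A first-read NADPH fluorescence drop versus no-compound background flagged substrates.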
GALK inhibitor: galactokinase (human) inhibition; P51570; Purified GALK, Kinase-Glo residual ATP luminescence; AID 1868; Potency, µM (series often up to 57.5 µM), for the others: at the highest dose activity change, negative = inhibition, most hits filed as inhibitors; actives 0.007% (n = 270,000)
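Luminescence from leftover ATP (Ultra-Glo luciferase/luciferin) served as read-out after a 1 h room-temperature reaction of 5 nM GALK with 35 uM ATP and 100 uM galactose.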
NPSR antag: antagonists of human neuropeptide S receptor cAMP signaling; CHO-NPSR cells, cAMP TR-FRET, antagonist mode; Potency, µM (top dose mostly 38.3 µM), for inactives: top-dose activity change, negative = inhibition, usual class: inhibitors; actives 1% (n = 220,000); AID 1461; also: nearly all actives have a fitted effect of over 50% in size
The depositor's hits bear a star; ? = inconclusive; / = no result shown; ! = not confirmed by another sample; [ ] = dose if it differs, or a comment. An excerpt weighted towards active compounds, which were near 1.2% of everything screened. Calls follow the shape of the dose curve; as a rule, active = well fitted curve in the direction sought with a large enough effect; inconclusive = small, poorly fitted or top-dose-only effect, or another doubt; inactive = no such curve, though single readings can be large; an effect the other way counts as inactive or inconclusive. % is scaled to controls: 0 for no effect and ±100 for the full control effect; potency is read from the fitted curve at half-maximal effect.

SMILES	TrxR1 inh	TrxR1 substrate	GALK inhibitor	NPSR antag
N#CC(c1ccc(Cl)cc1)c1ccc2c(C(F)(F)F)cc(C(F)(F)F)nc2n1 (stereo unspecified)	36%[57.1 µM]	9%[57.1 µM]	6%	6.3µM*
CCOc1ccc2nc(NC(=O)c3cc(=O)c4cc(C)cc(C)c4o3)sc2c1	22%	4%	/	/
Cc1cc(-c2ccc(C(=O)O)s2)cnc1N	20µM*	849%	1%	2%
FC(F)(F)c1cc(C(F)(F)F)c2ccc(N3CCN(c4ccc(Cl)cc4)CC3)nc2n1	-2%	-4%	0%	0%[46.1 µM]
O=C(NCc1ccccc1Br)c1ccc2nc(N3CCCCC3)sc2c1	14%	0%	/	/
N#CCCN1CCN(C2=NC(=O)C(=C3CCCCC3)S2)CC1	-9%	-13%	6%	20µM*
N#C/C(=C/c1ccc(N2CCCCCC2)o1)c1ccc(Cl)cc1	8.9µM*	-8%	0%	10µM*
COC(=O)CSc1nc(N)c2c3c(sc2n1)C(c1ccccc1)SC(c1ccccc1)C3 (stereo unspecified)	-9%	5%	-4%	13µM*
CCCC(=O)N(C1CC(C)C(C#N)(C#N)C1(C#N)C#N)N(C)C (stereo unspecified)	2.5µM*	13%[57.1 µM]	1%	-58%
COc1cc(O)c(NC(C)=O)c2nonc12	-1%	-21%	0%	-16%[46.1 µM]
CC1=C(C)C(=O)C(N2CCOCC2)=CC1=O	-15%	-9%	-1%	-2%
O=[N+]([O-])c1ccc(-c2nc(-c3ccc(F)cc3)c(-c3ccncc3)[nH]2)cc1	-7%[57.1 µM]	?	/	7.9µM*
O=C(CCC(=O)N1CCCc2ccccc21)N1CCN(S(=O)(=O)c2ccccc2)CC1	13%[57.1 µM]	13%[57.1 µM]	10%	-4%[46.1 µM]
O=C1C2C3C=CC(C3)C2C(=O)N1c1ccccc1 (stereo unspecified)	-11%	-5%	1%	4%[46.1 µM]
O=C1NC(=S)NC1=Cc1ccco1	7.9µM*	-10%	/	/
COc1ccccc1NC(=O)CCCC(=O)OCC(=O)c1ccc(F)cc1	12%	3%	6%	/
CCOC(=O)c1ccc(N2C(=O)CC(Sc3nc(C)cc(C)n3)C2=O)cc1 (stereo unspecified)	13%	4%	5%	/
CCSc1nccc(-c2nn(-c3ccc(C)cc3)ccc2=O)n1	11%	7%	1%	5%[46.1 µM]
CC1=C(CC(=O)O)c2cc(F)ccc2/C1=C/c1ccc(S(C)=O)cc1 (stereo unspecified)	35µM*	-4%	2%	/
CCOC(=O)c1cc2sc(C)cc2n1CCCN1C(=O)c2ccccc2C1=O	4%	-3%	-4%	?
Cc1cnc2ccc3ccccc3c2c1C	?	466%	/	/
COc1cc2c(NC3CCN(C)CC3)nc(N3CCCCC3)nc2cc1OCCOCCN(C)C	?	91%	/	/
COc1cc(/C=C2\SC(=O)NC2=O)ccc1Oc1ccc([N+](=O)[O-])cc1[N+](=O)[O-]	8%[57.1 µM]	6%[57.1 µM]	4%	10µM*
NS(=O)(=O)c1ccc(NC2=CC(c3ccc([N+](=O)[O-])cc3)N(c3ccc(S(N)(=O)=O)cc3)C2=O)cc1 (stereo unspecified)	50µM*	-7%	-7%	-4%
O=S1(=O)CCO[C@H]2CCCC[C@@H]2N1Cc1cccc(F)c1	11%	5%	/	/
SMILES	TrxR1 inh	TrxR1 substrate	GALK inhibitor	NPSR antag
O=S(=O)(NCC(c1cccs1)S(=O)(=O)c1ccccc1)c1ccc(F)cc1 (stereo unspecified)	13µM*	-15%[57.1 µM]	/	/
COC(=O)/C(=C/c1c[nH]c2ccccc12)[N+](=O)[O-]	13µM*	6%	-1%	-14%[46.1 µM]
O=c1cc(CO)oc(C(Nc2ccccn2)c2ccccc2Cl)c1O (stereo unspecified)	-14%	-6%	0%	28%
CCCCCCCN1C(Nc2ccccc2)=NC[C@@H]1Cc1ccccc1	11%	1%	/	/
Cc1ccccc1OCCOc1ccccc1C=C(C#N)C#N	/	/	0%	-23%
Cc1c(S(=O)(=O)c2ccccn2)c(N)n(Cc2ccccc2)c1C	11µM*	2%[57.1 µM]	3%	-2%
CCS(=O)(=O)N1CCc2cc(C(=O)NCc3ccc(Cl)cc3)ccc21	6%	-3%	/	/
O=C(Nc1cccc(C(=O)N2CCCC2)c1)C1CC1	2%	-6%	/	/
Cc1[nH]c2ccc(C(=O)N3CCN(c4cccc(Cl)c4)CC3)cc2c1C	12%	1%	-12%	/
O=C(Oc1oc(-c2ccco2)nc1C=Nc1ccccc1)c1ccoc1	3.5µM*	10%	10%	-26%[46.1 µM]
CC1CN(C(=O)COC(=O)c2ccc(N)c([N+](=O)[O-])c2)CC(C)O1 (stereo unspecified)	4%	6%[57.1 µM]	-1%	14%
COc1ccc(C(CC(=O)Nc2ccc(F)c(Cl)c2)N2Cc3ccccc3C2=O)cc1OC (stereo unspecified)	4%	2%	/	/
CCOc1ccc(NC(=O)c2nc(S(=O)(=O)Cc3ccc(C)cc3)ncc2Cl)cc1	?	-5%	/	/
O=C(NC1=C(Nc2ccc(Cl)cc2)C(=O)c2ccccc2C1=O)c1ccccc1	?	-6%	0%	-6%
COc1ccccc1-c1c(C)nn2c(N3CCCCCC3)cc(C)nc12	-3%	0%	-2%	10µM*
O=C(NCc1ccco1)/C(=C/c1ccccc1)NC(=O)c1ccco1	25%	4%	-1%	/
O=C(/C=C/c1ccco1)NCCc1ccccc1	?	-4%	0%	4%
Cc1cc(N2CCN(c3cccc(C(F)(F)F)c3)CC2)n2nc(-c3ccccc3C)nc2n1	39%	-1%	/	/
O=C(NCc1ccccc1)c1nc(S(=O)(=O)Cc2ccccc2)ncc1Cl	2.8µM*!	-2%	1%	/
CCS(=O)(=O)c1ncc(Cl)c(C(=O)N2CCN(c3cccc(Cl)c3)CC2)n1	0.4µM*	-1%	/	/
COc1ccc(N(Cc2cc(=O)[nH]c3ccccc23)C(=O)CCl)cc1	6.3µM*	7%	-6%	/
O=C(O)CCc1ccc(-c2ccccc2)n1-c1cccc(C(=O)O)c1	45µM*	3%	-3%	/
C#CC(=O)N(c1cccc(OC)c1)C(C(=O)NC1CCCC1)c1cccs1 (stereo unspecified)	?	11%	-2%	4µM*
CS(=O)(=O)c1ccc(/C=C2\C=Cc3ccccc32)cc1	-27%	-10%	/	/
CC[N+](C)(C)c1ccc(/C=C/c2ccncc2)cc1	-29%	-30%	/	/
SMILES	TrxR1 inh	TrxR1 substrate	GALK inhibitor	NPSR antag
COc1cccc2cc(C(=O)C3=C(O)C(=O)N(CCN4CCOCC4)C3c3ccc(C)o3)oc12 (stereo unspecified)	79µM*	-12%	0%	/
O=[N+]([O-])c1ccc(Sc2nnnn2-c2ccccc2)nc1	13µM*	-2%[57.1 µM]	6%	14%
COc1ccc(NC(=O)/C(Cl)=C(/Cl)S(=O)(=O)Cc2ccccc2)cn1	7.1µM*	11%[57.1 µM]	-3%	5µM*
O=C(COC(=O)c1ccc([N+](=O)[O-])o1)Nc1ccc(Br)cc1F	5µM*	-6%	/	/
CCOC(=O)c1ccc(N2C(=O)C=CC2=O)cc1	8.9µM*	9%	0%	?
Nc1ccc(O)cc1	14µM*	?	/	/
O=C1C(Cl)=C(NCCCO)C(=O)c2ccccc21	-18%	-13%	-1%	-8%[46.1 µM]
COCCn1c(=NC(=O)CCS(=O)(=O)c2ccccc2)sc2ccccc21	7.1µM*	4%	/	/
